Source: PubChem BioAssay (National Center for Advancing Translational Sciences (NCATS))
An excerpt weighted towards active compounds, which were near 8.3% of everything screened.
Marburg entry inh: blocks Marburg virus binding to or entry into cells. Potency, µM (doses to about 37.8 µM), without a hit: top-dose activity change, negative = inhibition, most hits filed as inhibitors. 1.8% of 300,000 active. Marburg virus pseudotyped entry inhibition, cell reporter; calls by dose curve; tested in HEK293 cells; further: potency means the concentration at half of the fitted maximal effect
HCMV inh: inhibitors of human cytomegalovirus. HFF cells, HCMV-luciferase reporter, 72 h; stronger effect = lower value. 4.5% of 410,000 active. activity change, negative = inhibition, % at 57.5 µM. AID 1259415; in the data active means activity change below about -60%; inconclusive means no clear call, values can overlap the other calls; inactive means above about -39%
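Cell-based, HFFs, 1000 cells/well, 16 h 37C; cpds in DMSO + HCMV-luc, MOI 1 PFU/cell; 72 h 37C; OneGlo luminescence after 5 min RT; norm. to buffer vs Salinomycin 10uM.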
HCV inh: HCV inhibition; Huh7.5.1 HCVcc-Cre infection, luciferase reporter, 44 h; Potency, µM (top dose mostly 41.8 µM), for the others: at the highest dose activity change, negative = inhibition, most hits filed as inhibitors; 3.4% of 340,000 active; further: potency means the concentration at half of the fitted maximal effect
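Cells seeded at 1,000/well and cultured 4 h, then compounds added followed by HCVcc-Cre virus (~0.5 moi). After 44 h further culture, luciferase substrate was added, plates held 15 min at room temperature, and luminescence read for 15 sec.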
FMDV antiviral: foot and mouth disease virus antiviral activity. Potency, µM (doses to about 57.9 µM), without a hit: at the highest dose activity change, negative = inhibition, actives largely listed as inhibitors. 1.2% of 410,000 active. FMDV antiviral cell-based qHTS. AID 1159524; calls by dose curve; tested in HEK293T cells; further: read-out not given here; potency means the concentration at half of the fitted maximal effect; nearly all actives have a fitted effect of over 45% in size
Lassa entry inh: Lassa virus entry inhibition. Potency, µM (highest dose often 37.9 µM), without a hit: top-dose activity change, negative = inhibition, most hits filed as inhibitors. 1.2% of 300,000 active. Lassa virus pseudotype entry inhibition, cell reporter; calls by dose curve; tested in HEK293 cells; further: potency means the concentration at half of the fitted maximal effect; nearly all actives have a fitted effect of over 50% in size
FBPA Giardia inh: inhibitors of Giardia lamblia fructose-1,6-bisphosphate aldolase. purified Giardia FBPA. A8B2U2. 0.71% of 290,000 active. Potency, µM (doses to about 59.6 µM), without a hit: at the highest dose activity, negative = inhibition, most hits filed as inhibitors; further: potency means the concentration at half of the fitted maximal effect; nearly all actives have a fitted effect of over 55% in size
Target sequence (A8B2U2 whole entry, looked up): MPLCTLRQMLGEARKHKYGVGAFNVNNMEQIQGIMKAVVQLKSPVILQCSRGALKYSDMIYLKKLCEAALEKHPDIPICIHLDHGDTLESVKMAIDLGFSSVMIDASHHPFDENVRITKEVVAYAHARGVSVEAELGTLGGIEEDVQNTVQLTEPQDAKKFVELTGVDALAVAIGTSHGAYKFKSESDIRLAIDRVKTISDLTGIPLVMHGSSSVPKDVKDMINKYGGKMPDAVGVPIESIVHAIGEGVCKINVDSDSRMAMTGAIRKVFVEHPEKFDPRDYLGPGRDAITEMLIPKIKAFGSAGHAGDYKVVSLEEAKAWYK
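Giardia FBPA (40 nM reagent) was preincubated 10 min at RT with compound (up to 57.5 uM final), then substrate plus GAPDH/TPI/NAD/arsenate coupling system with diaphorase/resazurin was added; resorufin fluorescence (525/598 nm) was read after 20 min.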
* marks the source's active call; other numbers are inactive results; ? = inconclusive; nt = no result shown; + = active, no number; ! = repeats disagree; [ ] = another dose, or the depositor's remark. Unless noted, the call rests on the fitted dose curve; in most records, active means well fitted curve in the direction sought with a large enough effect; inconclusive means small, poorly fitted or top-dose-only effect, or another doubt; inactive means no such curve, though single readings can be large; an effect the other way counts as inactive or inconclusive. On the % scale 0 is the no-effect control and ±100 the full control effect.

SMILES	Marburg entry inh	HCMV inh	HCV inh	FMDV antiviral	Lassa entry inh	FBPA Giardia inh
CCN(CC)S(=O)(=O)c1ccc(NC(=O)c2c(C)oc3ncnc(N4CCOCC4)c23)cc1	nt	22.5	nt	-2.1%	14.4%[46.1 µM]	nt
COC(=O)CCN1CCSCCS1(=O)=O	nt	-10.9	nt	nt	nt	nt
CC(C)Nc1oc(-c2ccccc2)nc1-c1cccc2ccccc12	nt	nt	nt	nt	nt	-0.6%
CCCN1CCN(CCCNC(=O)c2ccc3nc(N4CCC(C)CC4)sc3c2)CC1	nt	-25.0	11.2µM*	?	nt	2.6%
Cc1ccccc1CNC(=O)Cn1c(=O)c2cccn2c2cccnc21	nt	-14.8	nt	2.0%	1.7%[46.1 µM]	nt
CSC(N)=NCCCC(N)C(=O)O (centres undefined)	nt	nt	nt	8.4%	nt	3.6%
COc1ccccc1CNc1nc(NCc2ccccc2F)c2sccc2n1	nt	nt	nt	28.2µM*	nt	nt
O=C(c1ccc(Cl)cc1)C1CCCN(Cc2cccc3cnccc23)C1 (centres undefined)	nt	-61.9*	?	?	nt	0.8%
CC(=O)c1cccc(-c2cnc3c(NC=O)cc(-c4ccc(C(=O)N5CCOCC5)cc4)cn23)c1	nt	-4.8	nt	-11.3%	nt	nt
CN(CC(=O)Nc1cccc(F)c1)C(=O)/C=C/c1ccc(S(=O)(=O)N2CCCCCC2)cc1	?	-29.8	-14.1%	-9.4%	-26.9%	nt
CCOC(=O)/C(=C/c1ccc(OC(F)F)cc1)C1=Nn2c(nnc2-c2ccc(Cl)cc2)SC1	?	-97.8*	?	12.6µM*	?	nt
COc1ccc(-c2noc(N3CCC(C(=O)N(C)c4ccccc4)CC3)n2)cc1	nt	-18.9	11.2µM*	?	nt	7.6%
Cc1cc(C(=O)NC2CCCc3c2cnn3-c2ccc(C(C)(C)C)cc2)nn1C (centres undefined)	?	-78.5*	7.08µM*	?	?	nt
C#CC[N+](C)(C)CCCCCCCC	-9.4%	-76.9*	-17.0%	-21.6%	2.8%	6.7%
CC(=O)O[C@@H]1[C@@H](O)C2OC3C=C(C)C(=O)[C@@H](O)[C@]3(CO)C1(C)C21CO1 (some centres undefined)	nt	nt	nt	nt	nt	-1.3%
O=C(Cc1ccccc1)N(Cc1cccnc1)c1nc2c(F)cc(F)cc2s1	nt	0.0	nt	-3.4%	12.6µM*	nt
CCCC(=O)NC(=S)Nc1ccc(S(=O)(=O)Nc2ccc(OCC)cc2)cc1	?	-29.5	-17.5%	63.8%	-2.2%	-1.0%
COc1ccc(NC(=O)CN(C)S(=O)(=O)c2ccc3nc(C)sc3c2)cc1Cl	-1.9%[46.1 µM]	-68.6*	nt	?	-2.3%[46.1 µM]	nt
O=C(CC1(c2cccc(F)c2)CC(=O)N(Cc2cccnc2)C1=O)N1CCCCCCC1 (centres undefined)	nt	nt	nt	1.1%	nt	nt
CCOc1ccc(CCN2C(=S)N([C@@H](Cc3ccccc3)CN3CCC[C@@H]3CN3C(=S)NC[C@@H]3CC(C)C)C[C@@H]2Cc2ccccc2)cc1	nt	-10.7	nt	-15.1%	nt	nt
CCN(CC)c1ccc(/C=N/NC(=O)c2nnn(-c3nonc3N)c2C(C)C)c(O)c1	2.51µM*	-102.0*	1.12µM*	0.5%	?	nt
Cc1cc(N2CCC(C)CC2)nc(NCc2ccccc2)n1	?	-84.8*	6.31µM*	0.0%	18.4µM*	6.4%
CN(Cc1ccccc1)c1ncc(C=O)s1	?	-63.4*	9.9%	-7.1%	-20.6%[46.1 µM]	3.0%
CCC1CN(C(=O)NCc2ccccc2)c2ccccc2O1 (centres undefined)	?	15.4	?	-4.6%	7.0%	0.7%
COc1ccc(NC(=O)c2nn(C)cc2[N+](=O)[O-])cc1	nt	-28.8	0.0%	30.2%	nt	6.9%
SMILES	Marburg entry inh	HCMV inh	HCV inh	FMDV antiviral	Lassa entry inh	FBPA Giardia inh
O=C(COc1ccc(F)cc1Cl)Nc1ccc(N2CCOCC2)cc1N1CCOCC1	?	-16.9	22.4µM*	-9.6%	-23.4%	nt
O=C(/C=C/Nc1ccc(Br)cc1F)c1ccccc1	1.26µM*	-4.1	6.3%	?	1.58µM*	1.9%
CCOC(=O)c1c(CN2CCN(C)CC2)n(-c2ccccc2)c2cc(Br)c(O)cc12	nt	-7.5	14.1µM*	-1.8%	nt	0.8%
Cc1ccc(NC2=CC(=O)c3sc(C)nc3C2=O)cc1	nt	nt	nt	?	nt	-11.4%
CC1CCCCC12NC(=O)N(CC(=O)OCc1ccc(Br)cc1)C2=O (centres undefined)	nt	+	0.9%	?	nt	nt
CCCCCOc1ccc(NC(=O)CSc2cccc3cccnc23)cc1	?	8.6	0.8%	0.0%	15.1%	3.4%
CC(=O)c1c(C(C)=O)c(C)n(NC(=O)c2ccc(Cl)cc2)c1C	3.9%	-19.4	2.6%	-11.4%	-6.6%	4.9%
COc1ccc(OC)c(NC(=O)c2cc(-c3cc(Cl)ccc3O)n[nH]2)c1	?	?	7.08µM*	-47.8%	?	11.4%
COc1cc(CN2CCN(C(=O)CC(C)C)CC2)cc(OC)c1OC	17.5%	-30.2	5.6%	10.5%	6.9%	?
COc1ccc(-c2csc(Nc3ncccc3C)n2)cc1OC	1.4%	45.2	2.24µM*	25.5%	?	-11.4%
COc1cccc(C2C(C#N)=C(N)OC3=C2C(=O)CC(c2ccco2)C3)c1OCc1ccc(F)cc1 (centres undefined)	15.8µM*!	-4.8	?	-4.2%	?	-12.6%
CCN(C(=O)C1CCN(c2nc(-c3ccc(OC)cc3)no2)CC1)c1ccccc1	nt	-1.5	10µM*	?	nt	-4.1%
CCOc1ccccc1OCC(=O)OCC(=O)Nc1ncc(Cl)cc1Cl	11.4%	-71.6*	20.3%	-19.6%	7.6%	1.0%
CCN(CC)c1ccc(NC(=S)NC(=O)Cc2ccccc2)cc1	-0.3%	-18.2	-28.5%	11.3%	?	-0.3%
COc1cccc(C2=CC(c3ccccc3F)n3ncc(C(=O)Nc4ccc(F)cc4)c3N2)c1 (centres undefined)	nt	-32.3	nt	-29.8%	?	nt
CCCOC(=O)c1cccc(Nc2nc(CCC)cc(=O)[nH]2)c1	?	?	nt	?	-22.1%[46.1 µM]	nt
COc1ccc(S(=O)(=O)c2ccc(OC)cc2)cc1	?	-36.3	25.9%	25.6%	-5.6%	9.9%
COCCNc1cc(C)nc2c(-c3ccccc3OC)c(C)nn12	0.4%	?	?	-22.2%	19.1%	5.0%
Cc1ccc(NCc2cccn2-c2nnc(N3CCC(C(=O)NC(C)C)CC3)s2)cc1	10.1%[46.1 µM]	-37.1	nt	-20.2%	nt	nt
C[C@@H]1CN([C@H](C)CO)C(=O)c2c(c3ccccc3n2C)-c2ccccc2CO[C@H]1CN(C)Cc1ccccc1	nt	-11.2	nt	-19.5%	nt	nt
CC(=O)NCC1CCCN(Cc2cn(-c3ccccc3)nc2-c2ccc3c(c2)OCO3)C1 (centres undefined)	-2.6%	-27.9	-10.5%	8.4%	1.6%	3.1%
Cn1c(=O)c(CCc2ccccc2)nc2cnc(Oc3ccccc3)nc21	nt	nt	nt	15.4%	nt	1.4%
COc1ccc(NC(=O)COc2ccc(N(C)S(=O)(=O)c3ccc(C)cc3)cc2)cc1	-12.7%	21.1	?	?	-5.4%	1.3%
